From the OligoGym collection come the findings set out here.
Note: reference of the scale not given here.

The first assay deals with ADCYAP1. In words: pooled miR-30 sensor sort-seq; sequence = guide strand. Particulars: shRNA.
TAGCGGCTGTAGCTGTCCGTGA displayed a sensor-assay potency score (higher = more potent) of -1.1. Still for that read-out and setting: as for TCTTCCTCTGGCCTGATCCCGG, the figure is -1.48. For TTACATAAATACATGTTTGGAT, the sensor-assay potency score (higher = more potent) is -0.0777. The same measure, in the same setting: as for TACGCCTCTTCCTCTGGCCTGA, the figure is -1.02; as for TTGACAGCCATTTGTTTCCGGT, -0.424. Still for that read-out and setting: as for TTAACCCTTTGTTTATACCTCT, the figure is -0.397.

On to TGCTGTGCATGATTATCCCATA, for which the sensor-assay potency score (higher = more potent) was -1.74. Still for that read-out and setting: the figure for TAGCTGTCCGTGAAGATCCCGT is -0.391; for TTCCGGTAGCGGCTGTAGCTGT it is -1.35; for TGGGCGACATCTCTTCTCCCGG it is -1.69.

Sequence TATCCCATAGACCAGCAGGGCC gave a sensor-assay potency score (higher = more potent) of -1.32.

TGTCCGTGAAGATCCCGTCCGA had a sensor-assay potency score (higher = more potent) of -0.344. On the same count and under the same terms, the figure for TAGGCCTCGTTAAGGATCCCGT is -0.922; for TGTTTGGATAGAACACACGAGC it is -1.09; for TTGTTTCCGGTAGCGGCTGTAG it is -0.993. On the same count and under the same terms, as for TAACCCTTTGTTTATACCTCTT, the figure is -0.602; as for TCCGTGAAGATCCCGTCCGAGT, -1.83; as for ATTTGTTTCCGGTAGCGGCTGT, -0.122.

As for TTGTTTATACCTCTTCCCTAGG, the sensor-assay potency score (higher = more potent) is -0.956. The same measure, in the same setting: the figure for TTATCCCATAGACCAGCAGGGC is -1.43.

For the sequence TTTGTTTATACCTCTTCCCTAG, the sensor-assay potency score (higher = more potent) turned out to be 0.232.

The target in the next assay is ADC. The assay is described as above. The note with it: shRNA.
The sequence TGGTCTTGGAGGTGGAACCATT showed a sensor-assay potency score (higher = more potent) of -1.77. The same measure, in the same setting: as for TTCTTCTGCAGGATGGGGGTAG, the figure is -0.285. In turn, TTTTCAAGCAGGTGTCTGCAGG gave a sensor-assay potency score (higher = more potent) of -0.788. Still for that read-out and setting: the figure for TTCTGCAGCCATCAGCTGCCTT is -1.15; for TGACACTCCAAACTTTAGGCTC it is -0.511; for ATGTTGTCAAAGACCAGCCAGT it is -1.56. On the same count and under the same terms, as for TTGCATACTTGAACTACAGCGA, the figure is 0.563; as for TTCAGTGACACTCCAAACTTTA, -0.979. Still for that read-out and setting: as for TTGTCAAACAGGACTGAGTTGA, the figure is -0.112; as for TTTCAGTGACACTCCAAACTTT, -0.644; as for TACACGATGGTCTTGGAGGTGG, -0.24.

Turning to TTGATCACGGAAGCAATCTCTT, the sensor-assay potency score (higher = more potent) was -0.838.

Another assay concerns the target ADD2. Described as above. The note with it: shRNA.
For TTTCTCTCCATCAAGTTCTAGT, the sensor-assay potency score (higher = more potent) is -0.228.

TATAGCTCTTCCATCCATCATT showed a sensor-assay potency score (higher = more potent) of -1.04. TTGGCTAGTCACTTTGAGCAGC registered a sensor-assay potency score (higher = more potent) of -0.569. On the same count and under the same terms, the figure for TAGAGGTATCAACATCCGTGTC is -1.2. On the same count and under the same terms, the figure for TTCACTGCAAGAAACTCCCTTA is 0.39.

The sequence TCTTATAGCTCTTCCATCCATC yielded a sensor-assay potency score (higher = more potent) of -0.635. On the same count and under the same terms, as for TTGATAGGCGTCATCATGGAGA, the figure is -0.575.
